Among all 25,000 compounds or so, about 970 (3.9%) were called active. Roughly 8% stayed inconclusive and do not appear here. How the calls were made is not given here. What follows is part of a selection rich in actives, with near analogues and random picks from the rest.
How the values were obtained:
Assay in all cases: Primary Screen for Target Class Profiling of Small Molecule Inhibitors of Methyltransferases
[1] = target: Catechol O-methyltransferase (Homo sapiens) (UniProt P21964); conditions: purified enzyme, MTase-Glo SAH luminescence; activity change, negative = inhibition: at 40 µM, stronger effect = lower value; outcome: 40 uM
Catechol O-methyltransferase (Homo sapiens), sequence (P21964 whole entry, looked up): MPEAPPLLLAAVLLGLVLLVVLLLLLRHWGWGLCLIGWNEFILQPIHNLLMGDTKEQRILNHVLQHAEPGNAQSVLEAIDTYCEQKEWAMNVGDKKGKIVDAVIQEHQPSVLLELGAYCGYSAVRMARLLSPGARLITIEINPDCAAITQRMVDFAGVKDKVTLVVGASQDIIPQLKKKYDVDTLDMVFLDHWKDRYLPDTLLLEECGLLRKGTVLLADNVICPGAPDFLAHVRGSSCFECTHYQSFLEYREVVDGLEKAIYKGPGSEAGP
From the text: (§1) PI: Matthew D. Hall Ph.D. and Quinlin M. Hanson Ph.D.
(§2) National Center for Advancing Translational Sciences (NCATS)
(§3) National Institute of Health (NIH), Rockville, MD
(§4) Target class profiling (TCP) is a chemical biology approach amenable to investigating understudied biological targets. TCP is achieved by developing a generalizable assay platform and applying it to screen a curated set of compound libraries against representative members of a target class. Small molecule methyltransferases (SMMTase) are a subclass of methyltransferase that act on metabolites to modulate signaling pathways, metabolize xenobiotics, or balance the available methyl pool. We screened four curated libraries totaling 27,574 unique compounds against the SMMTases nicotinamide N-methyltransferase (NNMT), phenylethanolamine N-methyltransferase (PNMT), histamine N-methyltransferase (HNMT), glycine N-methyltransferase (GNMT), catechol O-methyltransferase (COMT), and guanidinoacetate N-methyltransferase (GAMT). The data generated by this TCP can be leveraged for informed tool molecule development. For example, in the associated publication we identified a chemotype of HNMT-selective inhibitors. Additionally, we identified a putative SMMTase-selective inhibitor with potential as a tool molecule for studying broader methyltransferase biology.
(§5) High-through put screening assays were developed at the National Center for Advancing Translational Science (NCATS) for the enzymes NNMT, PNMT, HNMT, GNMT, COMT, and GAMT. Enzymatic activity was measured as a function of SAM cofactor conversion using the MTase Glo kit (Promega) for all enzymes. All assays were performed in 1536-well format with substrates and SAM concentrations at KM values. Enzyme concentration and assay timing were optimized for 10-20% SAM conversion. Initial screening of 27,574 compounds was done as single-point assays using the highest compound concentration (40 uM). […] These compounds were replated in 11-point dose response and assayed against NNMT, PNMT, HNMT, GNMT, COMT, GAMT, and a counter-assay. The IC50 and efficacy (maximal response) values were determined for each dose-response curve. These values are also accounted for in the area under the curve (AUC) values.
(§6) PROTOCOL TABLE (as described by Inglese J, Shamu CE and Guy RK. 2007)
(§7) SEQUENCE No. (e.g., 1, 2, 3, etc.); […] (e.g., Cells, Incubation, Reagent, etc.); VALUE; DESCRIPTION.
(§8) 1; Reagent; 2 uL; SMMTase Enzyme (2x) in reaction buffer, columns 1- 48.
(§9) 2; Reagent; 1 uL; SAM (4x) in reaction buffer, columns 1-48.
(§10) 3; Controls; 23 nL; DMSO in column 4; sinefungin in DMSO (0 uM - 40 uM) in 7-point 1:2 dilution series (n = 2) in column 2.
(§11) 4; Compounds; 23 nL; Columns 5-48.
(§12) 5; Reagent; 1 uL; Substrate (4x) in reaction buffer, columns 2-48.
(§13) 6; Time; 20-30 min; Incubation.
(§14) 7; Reagent; 1 uL; MTase-Glo reagent (5X), columns 1-48.
(§15) 8; Time; 30 min; Incubation.
(§16) 9; Reagent; 5 uL; MTase-Glo Detection reagent, columns 1-48.
(§17) 10; Time; 30 min; Incubation, luminescence evolution.
(§18) 11; Detection; Luminescence; ViewLux uHTS Microplate Imager (PerkinElmer).
(§19) NOTES (numbers refer to Sequence numbers above)
(§20) 1, 2, 5. White Medium Binding Greiner 1536-well plates (Cat #789175-F, Greiner Bio-One, Monroe, NC); Reaction buffer: 50 mM Tris, pH 8.0, 3 mM MgCl2, 1 mM EDTA, 50 mM NaCl, 1 mM DTT, and 0.1 mg/mL BSA. Evaporation was prevented by covering assay plates with metal lids containing holes to allow gas diffusion.
(§21) 1. Six SMMTase were profiled: HNMT, GNMT, PNMT, COMT, NNMT, GAMT
(§22) 5. The corresponding substrate was used for each enzyme: HNMT - 5.3 uM Histamine; GNMT - >500 uM Glycine; PNMT - 16.2 uM Norephinephrine; COMT - 13.7 uM Norephinephrine; NNMT - 3.8 uM Nicotinamide; GAMT - 2.5 uM Guanidinoacetate.6, 8, 10. Room temperature
(§23) 6. Final reaction conditions: 10 nM COMT, 5 uM SAM, 15 uM norepinephrine, 50 mM Tris, pH 8.0, 3 mM MgCl2, 1 mM EDTA, 50 mM NaCl, 1 mM DTT, and 0.1 mg/mL BSA; refer to tables 2 and S1 for specific timing.
8. […]

[2] = target: Glycine N-methyltransferase (Homo sapiens) (UniProt Q14749); conditions: purified enzyme, MTase-Glo SAH luminescence; measured here: GNMT inhibition; at 40 µM; stronger effect = lower value
Glycine N-methyltransferase (Homo sapiens), sequence (Q14749 whole entry, looked up): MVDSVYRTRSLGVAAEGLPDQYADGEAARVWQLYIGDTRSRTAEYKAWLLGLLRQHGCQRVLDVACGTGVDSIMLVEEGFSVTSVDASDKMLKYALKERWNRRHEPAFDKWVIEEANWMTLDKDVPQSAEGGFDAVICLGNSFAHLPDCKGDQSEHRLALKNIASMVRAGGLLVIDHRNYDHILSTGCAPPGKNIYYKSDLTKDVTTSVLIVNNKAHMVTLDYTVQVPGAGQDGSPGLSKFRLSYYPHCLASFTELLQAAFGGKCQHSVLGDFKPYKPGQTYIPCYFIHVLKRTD
From the text: as §1, §2, §3, §4, §5, §6, §7, §8, §9, §10, §11, §12, §13, §14, §15, §16, §17, §18, §19, §20, §21, §22, §23
8. […]

[3] = target: Guanidinoacetate N-methyltransferase (Homo sapiens) (UniProt Q14353); conditions: purified enzyme, MTase-Glo SAH luminescence; measured here: GAMT inhibition; at 40 µM; stronger effect = lower value
From the text: as §1, §2, §3, §4, §5, §6, §7, §8, §9, §10, §11, §12, §13, §14, §15, §16, §17, §18, §19, §20, §21, §22, §23
8. […]

[4] = target: Histamine N-methyltransferase (Homo sapiens) (UniProt P50135); conditions: purified enzyme, MTase-Glo SAH luminescence; measured here: HNMT inhibition; at 40 µM; stronger effect = lower value
Histamine N-methyltransferase (Homo sapiens), sequence (P50135 whole entry, looked up): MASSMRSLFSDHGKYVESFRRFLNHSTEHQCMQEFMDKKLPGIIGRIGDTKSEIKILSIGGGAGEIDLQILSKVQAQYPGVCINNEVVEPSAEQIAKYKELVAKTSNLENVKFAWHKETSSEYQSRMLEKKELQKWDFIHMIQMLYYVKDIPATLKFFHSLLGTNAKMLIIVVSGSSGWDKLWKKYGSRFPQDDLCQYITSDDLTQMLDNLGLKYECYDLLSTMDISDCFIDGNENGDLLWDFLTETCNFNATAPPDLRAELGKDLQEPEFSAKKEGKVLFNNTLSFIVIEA
From the text: as §1, §2, §3, §4, §5, §6, §7, §8, §9, §10, §11, §12, §13, §14, §15, §16, §17, §18, §19, §20, §21, §22, §23
8. […]

[5] = target: Nicotinamide N-methyltransferase (Homo sapiens) (UniProt P40261); conditions: purified enzyme, MTase-Glo SAH luminescence; measured here: NNMT inhibition; at 40 µM; stronger effect = lower value
Nicotinamide N-methyltransferase (Homo sapiens), sequence (P40261 whole entry, looked up): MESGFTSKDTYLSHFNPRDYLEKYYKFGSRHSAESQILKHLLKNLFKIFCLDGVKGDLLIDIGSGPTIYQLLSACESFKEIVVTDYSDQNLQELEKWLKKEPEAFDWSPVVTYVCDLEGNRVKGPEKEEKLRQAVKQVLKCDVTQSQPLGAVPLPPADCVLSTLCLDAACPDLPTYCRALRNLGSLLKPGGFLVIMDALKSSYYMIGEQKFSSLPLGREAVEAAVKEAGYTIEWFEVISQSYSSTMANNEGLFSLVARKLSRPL
From the text: as §1, §2, §3, §4, §5, §6, §7, §8, §9, §10, §11, §12, §13, §14, §15, §16, §17, §18, §19, §20, §21, §22, §23
8. […]

[6] = target: Phenylethanolamine N-methyltransferase (Homo sapiens) (UniProt P11086); conditions: purified enzyme, MTase-Glo SAH luminescence; measured here: PNMT inhibition; at 40 µM; stronger effect = lower value
Phenylethanolamine N-methyltransferase (Homo sapiens), sequence (P11086 whole entry, looked up): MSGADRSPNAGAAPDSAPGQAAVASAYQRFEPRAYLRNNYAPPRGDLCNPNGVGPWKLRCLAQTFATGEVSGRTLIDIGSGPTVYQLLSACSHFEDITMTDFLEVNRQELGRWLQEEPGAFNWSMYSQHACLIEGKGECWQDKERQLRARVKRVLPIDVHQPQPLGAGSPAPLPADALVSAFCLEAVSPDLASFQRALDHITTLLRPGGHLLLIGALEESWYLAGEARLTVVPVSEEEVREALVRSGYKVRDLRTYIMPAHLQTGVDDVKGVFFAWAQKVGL
From the text: as §1, §2, §3, §4, §5, §6, §7, §8, §9, §10, §11, §12, §13, §14, §15, §16, §17, §18, §19, §20, §21, §22, §23
8. […]
On the % scale 0 is the no-effect control and ±100 the full control effect.

Row | Structure (SMILES) | activity change, negative = inhibition [1] | activity change, negative = inhibition [2] | activity change, negative = inhibition [3] | activity change, negative = inhibition [4] | activity change, negative = inhibition [5] | activity change, negative = inhibition [6]
1 | CN(Cc1cc(C2CC2)n[nH]1)C(=O)C(c1ccc(F)cc1)N(C)C (configuration not stated) | 3.85% (inactive) | 1.91% | -0.305% | 1.69% | 0.211% | 2.27%
2 | COc1ccc(NC(=O)c2ccc(-c3ccc(C(N)=O)cc3C)cc2)cc1N1CCN(C)CC1 | 0.282% (inactive) | -7.07% | 2.94% | -26% | -29.8% | -2.08%
3 | CC(C)NC(=O)c1ccccc1OCC1CCCN(Cc2cccnc2)C1 (configuration not stated) | -0.392% (inactive) | -1.68% | -10.2% | -2.4% | -8.48% | -0.898%
4 | C[C@@H]1CC[C@]2(C(=O)O[C@@H]3O[C@H](CO)[C@@H](O)[C@H](O)[C@H]3O)CC[C@]3(C)C(=CCC4[C@@]5(C)C[C@@H](O)[C@H](O)[C@](C)(C(=O)O)C5CC[C@]43C)[C@@H]2[C@]1(C)O (some centres not stated) | 4.37% (inactive) | 6.36% | 4.44% | 15.1% | -9.25% | 7.5%
5 | O=C(Nc1ccc2ncnc(N3CCCCC3)c2c1)C1CCCCC1 | -91.5% (active) | -90.3% | -88.7% | -91.6% | -92.3% | -90.6%
6 | COc1ccc(OC)c(CNC(=O)CCn2ccc3cc(S(=O)(=O)N4CCCCC4)ccc32)c1 | -2.28% (inactive) | -4.44% | 0.679% | -7.33% | -15% | -3.87%
7 | CCOC(=O)c1cc2n(n1)CC(C)(C(=O)NC1CCCC1)N(c1ccc(C)cc1)C2=O (configuration not stated) | 2.4% (inactive) | -0.39% | 4.54% | 3.6% | -0.074% | 2.88%
8 | CC1(C)CCC2(C(=O)OC3OC(COC4OC(CO)C(O)C(O)C4O)C(O)C(O)C3O)CCC3(C)C(=CCC4C5(C)CCC(O)C(C)(C(=O)O)C5CCC43C)C2C1O (configuration not stated) | -56.4% (active) | 0% | 5.96% | 11.8% | -7.28% | 4.84%
9 | O=C(O)C1=NOC2CN([S+](=O)([O-])c3cc(C(F)(F)F)cc(C(F)(F)F)c3)CC12 (configuration not stated) | 0.473% (inactive) | 0.245% | -0.074% | 1.51% | -7.33% | -0.67%
10 | O=C(Nc1ccccc1Cl)N1CCn2cccc2C1Cc1ccccc1 (configuration not stated) | 8.91% (inactive) | -4.49% | 0% | 0.539% | -1.29% | 1%
11 | COc1ccc(CNc2nc3c(S(=O)(=O)c4ccc(C)cc4)nnn3c3ccccc23)cc1 | -0.038% (inactive) | -2.81% | 0.613% | 3.99% | 0% | -4.71%
12 | C=C1C(=O)O[C@@H]2[C@H]1CC[C@H](C)[C@]1(CCC(=O)O1)C2(C)O (some centres not stated) | -16.8% (inactive) | 0% | 7.54% | 11.3% | -3.81% | 5.47%
